Screens as filed in PubChem.
Sampled rows, rich in hits. Any-hit rate of the full collection: about 2.2%.
TDP43 rescue – qHTS of TDP-43 Inhibitors. TDP-43 expressing yeast growth rescue, BacTiter-Glo, 24 h. Potency, µM (doses to about 46.1 µM), most hits filed as activators. 410,000 tested, 1.8% active. AID 652104, 2013; also: nearly all actives have a fitted effect of over 50% in size
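Readout is BacTiter-Glo luminescence of cell growth, so inhibitors register as activators. TDP-43-expressing yeast at OD600=0.02 in galactose medium, after raffinose pregrowth to mid-log, were incubated with compound for 24 hr at 30 deg C.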
FUS yeast rescue – qHTS for Suppressors of FUS Proteinopathy: Primary screen using FUS-linked yeast assay | Potency, µM (top dose mostly 76.6 µM), hits mostly activators | 390,000 tested, 0.24% active | S. cerevisiae FUS-expressing, growth rescue, OD600, 24 h; also: nearly all actives have a fitted effect of over 55% in size
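Cultures pregrown in 2.5% raffinose medium are shifted to minimal medium containing 2% galactose to express toxic FUS. Compounds are tested at several concentrations. After 24hr at 30C, growth is quantified at 600 nm absorbance.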
Mito fusion yeast – qHTS Assay for Small Molecule Inhibitors of Mitochondrial Division or Activators of Mitochondrial Fusion; S. cerevisiae fusion-defective mutant growth rescue, CellTiterGlo 48 h; Potency, µM (doses to about 46.1 µM), most hits filed as activators; 320,000 tested, 0.23% active; AID 485298, 2010; also: nearly all actives have a fitted effect of over 45% in size
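Growth-rescue viability read-out: after 48 h at the non-permissive 37C in glycerol/ethanol YPEG, yeast mitochondrial fusion mutants are measured by CellTiterGlo luminescence; compounds (23 nl pinned per well) restoring growth score as division inhibitors or fusion activators.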
Abeta yeast res – qHTS for compounds that reverse cellular toxicity of Amyloid beta (A-beta) peptide in yeast: Primary Screen; yeast expressing A-beta42, growth rescue, OD600, 48 h; response scale: 0% DMSO, 100% iron-clioquinol control; Potency, µM (top dose mostly 46.1 µM), usual class: activators; 410,000 tested, 0.063% active; AID 1347071, 2019; also: nearly all actives have a fitted effect of over 55% in size
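Growth rescue measured by 600 nm absorbance after 48 h yeast culture at 30 C with compound. Values normalized between DMSO and an equimolar ferric chloride plus clioquinol control.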
aSyn rescue – qHTS of alpha-syn Inhibitors. AID 652106, 2013. Yeast expressing alpha-synuclein, growth rescue, BacTiter-Glo, 24 h. Potency, µM (series often up to 46.1 µM), hits mostly activators. 370,000 tested, 0.14% active; also: nearly all actives have a fitted effect of over 65% in size
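Rescue of yeast growth: cells expressing toxic alpha-synuclein, induced in galactose at OD600 0.02, incubated with compound 24 h at 30 C. ATP luminescence quantified growth; inhibitors of toxicity appear as activators.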
Each line names hits and unclear results; the compound was inactive in the other large screens. Calls follow the shape of the dose curve; as a rule, active = well fitted curve in the direction sought with a large enough effect; inconclusive = small, poorly fitted or top-dose-only effect, or another doubt; inactive = no such curve, though single readings can be large; an effect the other way counts as inactive or inconclusive.

O=C(Cc1ccc(Br)cc1)c1ccc(O)cc1O	TDP43 rescue inconclusive
CCC1(c2ccccc2)NC(=O)N(CC(=O)Nc2ccc(S(=O)(=O)Nc3ncccn3)cc2)C1=O (configuration not stated)	none
Cc1onc(-c2c(Cl)cccc2Cl)c1C(O)c1ccc(F)cc1 (configuration not stated)	TDP43 rescue inconclusive, aSyn rescue inconclusive
COC(=O)c1ccc(OCC(=O)c2ccccc2OC)cc1	TDP43 rescue 11µM
N/C(=N\OC(=O)c1ccc(Cl)c([N+](=O)[O-])c1)c1ccccc1	TDP43 rescue 13µM
Cc1ccc(-c2csc3ncnc(N4CCN(S(=O)(=O)c5ccc(C#N)cc5)CC4)c23)cc1	TDP43 rescue inconclusive (no result: Mito fusion yeast)
O=c1oc(-c2ccc(O)c(O)c2)cc2cccc(O)c12	none (no result: Mito fusion yeast)
Cc1nc2ccc(C(=O)Nc3ccccc3Cl)cc2s1	TDP43 rescue 11µM
O=C(OCCOc1cccc(Cl)c1)c1cc(S(=O)(=O)N2CCOCC2)ccc1F	none
CC(C)CC(=O)O/N=C1\C(=O)N(c2ccccc2)c2ccccc21	none
Oc1cccc(-n2nnnc2SCc2ccccc2F)c1	TDP43 rescue 22µM
CC(C)(C)NC(=S)NNC(=O)[C@H]1C[C@@H]1c1ccccc1	none
COc1cccc(Nc2nc3ccccc3n3cnnc23)c1	TDP43 rescue 13µM
O=C1c2ccccc2C(=O)c2c1ccc(O)c2O	none (no result: Mito fusion yeast)
Cc1cc(C)nc(Nc2ccc(F)cc2)n1	TDP43 rescue 25µM
CC1(C(=O)NS(=O)(=O)C2CC2)CCN(C(=O)c2ccc(F)cc2Cl)C1 (configuration not stated)	none (no result: Mito fusion yeast)
Clc1cc(Sc2ccc(Br)cc2)nnc1-c1ccccc1	TDP43 rescue 5µM
c1cncc(-c2nnc(SCc3cccc4ccccc34)o2)c1	TDP43 rescue 16µM
CC(=O)N1N=C(c2cccs2)CC1c1ccc(Br)cc1 (configuration not stated)	TDP43 rescue 25µM
N/C(=N\OC(=O)c1ccc(Cl)c([N+](=O)[O-])c1)c1ccccn1	TDP43 rescue 16µM
CCC1=Nc2cc(C(=O)O)ccc2Sc2ccccc21	TDP43 rescue 20µM
O=C1NC[C@@H](c2ccccc2)OC(=O)[C@@H](Cc2ccc(F)cc2)CC/C=C/C[C@H]1CC(=O)N(CCO)Cc1ccccc1	FUS yeast rescue 25µM (no result: Mito fusion yeast)
COc1ccc(N2CCN(CCS(=O)(=O)c3cc(Cl)ccc3Cl)CC2)cc1	TDP43 rescue 13µM
C=C(C)COc1ccc(-c2ncncc2-c2ccc(Br)cc2)c(O)c1	none
COc1ccc(C(=O)NNC(=S)NC(=O)c2ccc(Br)o2)cc1OC	TDP43 rescue 3.5µM
O=C(Nc1ccc(F)c(Cl)c1)c1cc(C2CCCN(C(=O)CCc3ccccc3)C2)on1 (configuration not stated)	TDP43 rescue 28µM (no result: Mito fusion yeast)
Cc1cc(C)cc(NC(=O)CSc2nnc(-c3ccccc3)n2N)c1	Mito fusion yeast 0.63µM
Cc1onc(-c2c(Cl)cccc2Cl)c1C(O)c1ccccc1 (configuration not stated)	TDP43 rescue 11µM
CCCCNC(=O)c1nc(C2CCN(S(=O)(=O)c3c(OC)cccc3OC)CC2)oc1-c1ccccc1	none (no result: Mito fusion yeast)
Nc1cc(-c2ccccc2)nn1Cc1ccc(Cl)cc1	none
CCOC(=O)[C@]12CCC=C1N(Cc1ccc(Cl)cc1Cl)C(=O)[C@H](CC(=O)NCC13CC4CC(CC(C4)C1)C3)C2	none (no result: Mito fusion yeast)
NC(=O)Nc1ccc(Cl)cc1	none
c1ccc(-c2nnc(N3CCCC3)nc2-c2ccccc2)cc1	TDP43 rescue 18µM
O=C(C[C@@H]1C/C=C\C[C@H](Cc2ccc(F)cc2)C(=O)OC[C@@H]2CCCN2C1=O)N[C@H](CO)Cc1ccccc1	none (no result: Mito fusion yeast)
NC(=S)N/N=C/c1cccc(/C=N/NC(N)=S)c1	none
